Measured values taken from PubChem BioAssay (NCATS).
Unmarked numbers belong to inactive results. Calls follow the shape of the dose curve; as a rule, active = well fitted curve in the direction sought with a large enough effect; inconclusive = small, poorly fitted or top-dose-only effect, or effect the other way, or another doubt; inactive = no such curve, though single readings can be large or run the other way.

biological target: Beta-2 adrenergic receptor (Homo sapiens) (UniProt P07550); assay: qHTS validation assay of beta-arrestin-biased ligands of beta2-adrenergic receptor (AID 485366); settings: cell-based beta-arrestin recruitment to ADRB2, qHTS; series mostly up to 46.1 µM; activation: at the top concentration; also: 0% is about no effect
Sequence (P07550 whole entry, looked up): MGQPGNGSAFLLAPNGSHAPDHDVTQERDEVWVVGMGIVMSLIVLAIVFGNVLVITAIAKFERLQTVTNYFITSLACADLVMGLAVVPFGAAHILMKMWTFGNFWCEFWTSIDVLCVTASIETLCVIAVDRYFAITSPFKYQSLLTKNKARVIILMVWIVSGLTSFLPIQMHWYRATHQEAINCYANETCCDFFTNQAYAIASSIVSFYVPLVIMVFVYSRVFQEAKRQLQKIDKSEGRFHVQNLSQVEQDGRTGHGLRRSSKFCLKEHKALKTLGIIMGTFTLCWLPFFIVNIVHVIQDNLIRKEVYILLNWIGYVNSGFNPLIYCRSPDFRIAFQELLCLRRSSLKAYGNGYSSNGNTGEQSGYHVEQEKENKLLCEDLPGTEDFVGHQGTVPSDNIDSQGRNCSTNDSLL
From the text: NIH Molecular Libraries Probe Production Network [MLPCN]
NIH Chemical Genomics Center [NCGC]
PI: Bryan Roth and Bob Lefkowitz
The concept of biased agonism is an emerging concept of molecular pharmacology which proposes that seven transmembrane receptors (7TMRs) or G protein-coupled receptors (GPCRs), exist in multiple signaling conformations and complexes and that ligands (either agonists or antagonists) can induce signaling biased responses for distinct signal transduction cascades.
Furthermore, accumulating evidence over the last decade has drawn attention to a novel function of beta-arrestins as signal transducers that scaffold various signaling molecules upon activation of 7TMRs. […] This beta-arrestin-biased signaling presumably leads to distinct physiological outcomes from those by G protein activation.
Additionally, the active receptor conformations which […] on this beta-arrestin signaling are likely different from those activating G protein signaling
The goal of this screening project will be to discover and optimize novel beta-arrestin-biased ligands for beta2-AR signaling. A luminescent cell-based assay for beta2-AR-mediated agonism, known as the Tango assay, has been validated in which ligand binding of a recombinant beta2-AR and subsequent recruitment of a recombinant beta-arrestin lead to the release of the transcriptional activator tTA, which upregulates transcription of a tTA-responsive luciferase gene. […] Compounds were screened as a concentration-titration series that ranged from 46 microM to 0.6 nM.
NCGC Assay Protocol Summary:
Tango cells were dispensed into white, solid, tissue-culture-treated 1536-well plates at 1500 cells/well in DMEM, containing 1% fetal bovine serum (FBS). Then, 23 nL of compounds or DMSO were delivered to each well using a pin tool. Plates were incubated at 37 degrees C, 5% CO2 for 18 hr. Then 2.5 uL luminescent substrate mix (in-house prepared: 150 mM Tris-Cl, pH 7.6, 3 mM MgCl2, 1% Triton X-100, 5 mM DTT, 0.5 mM CoA, 0.15 mM ATP, 0.44 mM D-luciferin, final concentrations) was added to each well. Plates were then incubated for 15 minutes at room temperature, and subsequently measured on a ViewLux plate reader for luminescent signal using a clear filter with a 10 second exposure and 2x binning. The %Activity was determined from the corrected luminescence values.
Concentration-response curves were fitted to the signals arising from the resulting luminescence. The concentration-effect curves were then classified based on curve quality (r2), response magnitude and degree of measured activity, and compounds were subsequently categorized based on their curve class.
Keywords: biased agonism, beta2-AR, beta-arrestin, GPCR, 7TMR, Tango, luminescence, MLSMR, MLPCN, NIH Roadmap, qHTS, NCGC

SMILES | activation
Cc1ccc(/C(=C\CN2CCCC2)c2ccccn2)cc1 | 0.896%
O=C1NCN(c2ccccc2)C12CCN(CCCC(c1ccc(F)cc1)c1ccc(F)cc1)CC2 | -0.946%
NC(=O)c1cn(Cc2c(F)cccc2F)nn1 | 1.15%
CN(C(=O)CCCOc1ccc2[nH]c(=O)ccc2c1)C1CCCCC1 | 0.2%
CC(C)NNC(=O)c1ccncc1 | 1.73%
c1cnc(N2CCN(Cc3ccc4c(c3)OCO4)CC2)nc1 | 0.391%
C(=C\c1ccccc1)/CN1CCN(C(c2ccccc2)c2ccccc2)CC1 | 3.84%
CCOC(=O)c1cnc2c(cnn2CC)c1NN=C(C)C | -0.468%
CCN(Cc1ccncc1)C(=O)C(CO)c1ccccc1 (stereo not given) | -0.511%
Brc1c(NC2=NCCN2)ccc2nccnc12 | 1.61%
Nc1nc(N)c2nc(-c3ccccc3)c(N)nc2n1 | -0.182%
CCN(CC)CCNC(=O)c1cc(S(C)(=O)=O)ccc1OC | 0.0744%
OC(CCN1CCCCC1)(c1ccccc1)C1CCCCC1 (stereo not given) | 1.61%
CN1CCN(CC(=O)N2c3ccccc3C(=O)Nc3cccnc32)CC1 | 0.329%
C[C@]12CC[C@@H]3c4ccc(O)cc4C[C@@H](CCCCCCCCCS(=O)CCCC(F)(F)C(F)(F)F)[C@H]3[C@@H]1CC[C@@H]2O (stereo not given in full) | -0.12%
CCC(=O)c1ccc2c(c1)N(CCCN(C)C)c1ccccc1S2 | -0.204%
Cc1cc(C)c(/C=C2\C(=O)Nc3ccccc32)[nH]1 | 3.14%
COc1ccc(CN(CCN(C)C)c2ccccn2)cc1 | -0.418%
Cc1nnc(SCC2=C(C(=O)O)N3C(=O)[C@@H](NC(=O)Cn4cnnn4)[C@H]3SC2)s1 | 1.11%
CCOC(=O)C1=C(C)NC(C)=C(C(=O)OC)C1c1cccc(Cl)c1Cl (stereo not given) | 0.183%

SMILES | activation
CCCOc1ccccc1-c1nc2n[nH]nc2c(=O)[nH]1 | -0.139%
CCCCNc1c(C(=O)OCC)c(C)nc2c1cnn2CC | 0.134%
COC(=O)[C@H]1[C@H]2C[C@@H]3c4[nH]c5cc(OC)ccc5c4CCN3C[C@H]2C[C@@H](OC(=O)c2cc(OC)c(OC)c(OC)c2)[C@@H]1OC | -0.412%
Cc1cccc(C)c1NC(=O)C(C)N (stereo not given) | -0.203%
CC(C)(Oc1ccc(CCNC(=O)c2ccc(Cl)cc2)cc1)C(=O)O | -0.142%
NS(=O)(=O)c1cc2c(cc1Cl)NC(C1CC3C=CC1C3)NS2(=O)=O (stereo not given) | 1.02%
CCN1CCC[C@H]1CNC(=O)c1c(O)c(Cl)cc(Cl)c1OC | -0.624%
O=c1[nH]c(=O)n([C@H]2C[C@H](O)[C@@H](CO)O2)cc1Br | -0.331%
Cc1nc2ccccn2c(=O)c1CCN1CCC(C(=O)c2ccc(F)cc2)CC1 | 0.302%
CN(C)C(=O)Oc1ccc[n+](C)c1 | -0.203%
CCCCCN(CCCCC)C(=O)C(CCC(=O)O)NC(=O)c1ccc(Cl)c(Cl)c1 (stereo not given) | -0.0763%
CC(=O)Oc1cc(C(C)C)c(OCCN(C)C)cc1C | 0.477%
CCCCCCCC/C=C\CCCCCCCC(=O)NCc1ccc(O)c(OC)c1 | 0.0301%
Cc1nc2c([nH]1)c(=O)n(C)c(=O)n2Cc1ccco1 | 2.81%
NC(=O)c1ncn([C@@H]2O[C@H](CO)[C@@H](O)[C@H]2O)c1O | -0.355%
CC(C)COCC(CN(Cc1ccccc1)c1ccccc1)N1CCCC1 (stereo not given) | -0.534%
C[n+]1cc2c3c(ccc2c2ccc4cc5c(cc4c21)OCO5)OCO3 | -0.997%
Fc1ccc(C(c2ccc(F)cc2)N2CCN(C/C=C/c3ccccc3)CC2)cc1 | -0.866%
CN(C)CC/C=C1\c2ccccc2COc2ccccc21 | 0.0218%
CN(C)C/C=C(/c1ccc(Br)cc1)c1cccnc1 | 3.8%
